Each structure is given as a SMILES string. The campaign covered roughly 3,600 compounds. About 900 (25%) were called active. How the calls were made is not given here. These entries were drawn from the full list. Measured potencies and affinities stand elsewhere.

The target of the assay is Protein Tat (Human immunodeficiency virus type 1 group M subtype B (isolate HXB2)) (UniProt P04608). The assay is described as follows: HIV-1 Tat–TAR interaction blockers – biochemical, fluorescence polarization, FAM-labeled TAR RNA, counter-screen for Vif-APOBEC3G degradation inhibitor project, dose response (AID 1117361). Conditions: Tat-TAR RNA binding; series mostly up to 100 µM; inhibition: at the top concentration.
For `COC(=O)C1CCN(c2ccc([N+](=O)[O-])cc2)CC1`, the outcome was inactive.

For `O=C(Nc1ccc(N2CCCCC2)cc1)c1cc([N+](=O)[O-])cc([N+](=O)[O-])c1`, the call was inactive.

On to `CC1(C)Cc2ccccc2C(/C(=N/O)C(N)=O)=N1`, for which the molecule was called inactive.

Turning to `COc1ccc2cnn(CCOc3cc(C)ccc3C(C)C)c(=O)c2c1OC`, the inhibition – broadly, the relative decrease from the control value, in per cent – was 1.65% (inactive).

Take `Cc1nc(N(C)C)c2sc(=S)n(C)c2n1`: the call was inactive.

Turning to `Cc1cccc(NC(=O)CSc2nnc(CCC(=O)Nc3ccc(C)c(Cl)c3)n2C)c1`, the “inhibition” value is 4.34% (inactive).

For the molecule `CCCCc1nccn1CCn1ccnc1CCCC`, the “inhibition” value was 6.14% (inactive).

In the case of `CCc1ccc(C2C(C(C)=O)=C(C(=O)OC)Nc3nnnn32)cc1` (configuration not stated), the “inhibition” value was 7.5% (inactive).

As to `COC(=O)COc1ccc(S(=O)(=O)Nc2ccc(C(N)=O)cc2)cc1C`, the molecule was called inactive.

`COc1ccc(S(=O)(=O)Nc2cc(SCC(=O)O)c(O)c3ccccc23)cc1`: the “inhibition” value is 0.33% (inactive).

With `CCc1ccc(CCC(=O)Nc2ccc(S(N)(=O)=O)cc2)o1`, the “inhibition” value is 17.6% (inactive).

With `Cc1onc(-c2ccccc2)c1CNC(=O)C1COc2ccccc2O1` (configuration not stated), the result was inactive.

As to `CCc1cccc(NC(=O)Cn2ncn3c(cc4ccccc43)c2=O)c1`, the “inhibition” value is 8.11% (inactive).

In the case of `O=S(=O)(c1ccc(OCc2nc3ccccc3s2)c(Cl)c1)N1CCOCC1`, the “inhibition” value is 4.09% (inactive).

Regarding `COc1ccc(C(=O)N2CC3(C)CC2CC(C)(C)C3)cc1` (configuration not stated), the “inhibition” value was 2.03% (inactive).

For `Cc1ccc(OCCN2CCCCCC2)c(C)c1`, the “inhibition” value is 2.73% (inactive).

With `CC1CCCCC1NC(=S)Nc1cccc(S(=O)(=O)N(C)C)c1` (configuration not stated), the molecule was called inactive.

As for `CCn1c(C)nc2cc(C(=O)NNC(=O)CCC3CCCCC3)ccc21`, the outcome was inactive.

On to `CCN(CC)S(=O)(=O)c1cccc(NN=c2c(=O)c3ccccc3c2=O)c1`, for which the “inhibition” value is 11.6% (inactive).

Take `Cc1cccc(N/C=C/C(=C(C#N)C#N)N(C)C)c1`: the “inhibition” value is 16.2% (inactive).

With `Cc1c(/C=N\NC(=O)c2csc3ccccc23)cnn1C`, the molecule was called inactive.

On to `COc1cccc(/C=N/NC(=O)c2cnccn2)c1O`, for which the “inhibition” value was 10.7% (inactive).

In the case of `Cc1cc(SCC(=O)N/N=C/c2ccc(O)c(O)c2O)c(C)cc1Br`, the “inhibition” value is 0.33% (inactive).

`CN(C)S(=O)(=O)c1ccc(NC(=O)c2cc3ccccc3o2)cc1`: the molecule was classed as inactive.

As for `CNC(=O)CN(C)S(=O)(=O)c1ccc(F)cc1`, the molecule was classed as inactive.

With `C=CCSc1nnc(NC(=O)CSc2nnc(C)s2)s1`, the outcome was inactive.

Regarding `COc1ccc(C(=O)n2nc(-c3ccccc3)nc2SC)cc1`, the “inhibition” value was 5.41% (inactive).

In the case of `CCOc1ccc(NC(=O)C2CCCN(S(=O)(=O)c3c(C)n[nH]c3C)C2)cc1` (configuration not stated), the “inhibition” value was 0.82% (inactive).

As for `CCCNC(=O)Cn1c2ccccc2c2nc(=O)cc(C)n21`, the “inhibition” value was 4.73% (inactive).

In the case of `CCOC(=O)c1c(C)[nH]c(C(=O)CSc2nnc(C3CC3)n2N)c1C`, the “inhibition” value was 3.38% (inactive).

On to `CN(C)S(=O)(=O)N1CCN(c2ccc(Cl)cc2)CC1`, for which the molecule was classed as inactive.

With `CCCC(=O)NC(C)C(c1cccs1)N1CCN(C)CC1` (configuration not stated), the “inhibition” value is 9.69% (inactive).

Regarding `Cc1ccc(S(=O)(=O)N(C)c2ccccc2C(=O)N2CCCC2)cc1`, the “inhibition” value was 1% (inactive).

On to `COc1cc(C(=O)NNC(=S)NCc2ccco2)cc(OC)c1OC`, for which the “inhibition” value was 21.4% (inactive).

`CC(C)(C)c1ccc(S(=O)(=O)NCc2ccc(C(=O)NCc3ccccn3)cc2)cc1`: the call was inactive.

On to `COc1ccc(C(=O)NCc2cccnc2)cc1OC`, for which the “inhibition” value is 2.03% (inactive).

Turning to `CCS(=O)(=O)N1CCC(C(=O)NCc2ccccn2)CC1`, the “inhibition” value was 5.41% (inactive).

For the molecule `O=C(CCS(=O)(=O)c1cccs1)Nc1ccc(C(=O)NCc2ccccc2)cc1`, the molecule was called inactive.

As for `O=C(NCc1ccco1)c1ccc2snnc2c1`, the “inhibition” value was 6.82% (inactive).

In the case of `O=C(NCCc1ccccc1)c1ccc2c(c1)N(Cc1ccccc1)C(=O)CS2=O` (configuration not stated), the “inhibition” value was 4.05% (inactive).

With `O=C(Cc1ncn[nH]1)NCCc1ccccc1`, the “inhibition” value is 2.7% (inactive).

For the molecule `COc1ccc(CCNC(=O)Cn2nnc(-c3cccc(OC)c3OC)n2)cc1OC`, the “inhibition” value was 5.46% (inactive).

On to `CC(c1nnc(SCn2nnc3ccccc3c2=O)n1-c1ccc(Cl)cc1)N(C)C` (configuration not stated), for which the “inhibition” value is 8.11% (inactive).

As to `COc1cccc(-c2nc(CS(=O)(=O)CC(=O)NC3CC3)c(C)o2)c1`, the “inhibition” value is 6.35% (inactive).

On to `CCOc1ccc(N2CC(C(=O)NCC(=O)Nc3ccc(F)c(F)c3F)CC2=O)cc1` (configuration not stated), for which the “inhibition” value is 4.12% (inactive).

`NS(=O)(=O)c1ccc(NC(=O)c2ccccc2C(=O)N2CCCCC2)cc1`: the “inhibition” value is 8.11% (inactive).

Take `CCN(C(=O)CCc1nc(-c2ccccc2F)no1)c1cc(OC)ccc1OC`: the result was inactive.

`COc1ccccc1NC(=O)COC(=O)c1cc2c(s1)CCC2`: the “inhibition” value was 23.1% (inactive).

Regarding `CCOC(=O)c1cccc2c(=O)c(C(=O)c3ccc(Cl)cc3)c(C(=O)OC)[nH]c12`, the “inhibition” value is 3.3% (inactive).

`C/C(=N\OC(=O)c1ccc(F)cc1)c1sc(-c2ccccc2)nc1C`: the result was inactive.

As for `CC1CCc2cc(F)ccc2N1C(=O)C1(C)CC1(Cl)Cl` (configuration not stated), the “inhibition” value is 8.11% (inactive).

Take `O=C(NCc1ccccn1)c1ccc(Cn2cc(Br)cn2)o1`: the “inhibition” value is 29.3% (inactive).

As to `C/C(=N\O)C(=O)NCc1ccccn1`, the “inhibition” value was 23.2% (inactive).

Take `O=C(NC1=CC(=O)c2ccccc2C1=O)c1ccccc1`: the result was inactive.

In the case of `Cc1ccc(NC(=O)CNC(=O)COc2ccccc2)nc1`, the result was inactive.

`COc1ccc2cc(C(=O)N3CCOCC3)sc(=O)c2c1OC`: the “inhibition” value was 10.2% (inactive).

With `COc1ccccc1/C=C/C=C1N=C(/C=C/c2ccc(Cl)cc2)OC/1=O`, the call was inactive.

For the molecule `COc1ccc(/C=C(/NC(C)=O)C(=O)O)cc1`, the “inhibition” value is 0.68% (inactive).

As to `COc1ccc(/C=C/C(=O)NC(=S)Nc2ccccn2)cc1`, the result was inactive.

Take `COc1ccc(OC)c(/C(O)=C/C(=O)C(=O)Nc2ccccc2OC)c1`: the “inhibition” value was 16.2% (inactive).

Consider `CN1C(=O)CC(N2CCN(C(=O)c3ccccc3)CC2)C1=O` (configuration not stated), for which the “inhibition” value is 6.76% (inactive).

Take `Cc1cc(-n2ccnc2)n2c(nc3ccccc32)c1C#N`: the “inhibition” value is 15% (inactive).

Regarding `COc1cc(-n2cnnn2)ccc1S(=O)(=O)N1CCOCC1`, the “inhibition” value was 3.01% (inactive).

Consider `CCCn1c(=O)c(-c2ccccc2)c(O)c2ccccc21`, for which the “inhibition” value is 12.8% (inactive).

With `O=C1c2ccccc2S(=O)(=O)N1CC(O)COc1ccc(Br)cc1` (configuration not stated), the outcome was inactive.

As for `CCOC(=O)C1C(c2ccc(O)c(OCC)c2)NC(=S)NC1(O)C(F)(F)F` (configuration not stated), the molecule was called inactive.

On to `CS(=O)(=O)c1ccc(Cl)c(NC(=O)COC(=O)COc2ccc3c(c2)CCC3)c1`, for which the molecule was classed as inactive.

As to `COc1ccc(CNC(=O)CN(CC2CCCO2)C(=O)CNS(=O)(=O)c2ccc(C)cc2)cc1` (configuration not stated), the result was inactive.

Consider `COc1cccc(CNC(=O)Cn2c(=O)oc3ccccc32)c1OC`, for which the molecule was classed as inactive.

For `COc1ccc(OC)c(/C(O)=C/C(=O)C(=O)Nc2cc(C)ccc2OC)c1`, the “inhibition” value was 1.35% (inactive).

Turning to `COc1ccc(OC)c(NC(=O)c2[nH]c(C)c(C(C)=O)c2C)c1`, the “inhibition” value is 29.1% (inactive).

As to `COc1ccc(CC(=O)OCc2cc3ccc(C)cc3[nH]c2=O)cc1`, the “inhibition” value is 12.8% (inactive).

Values taken from PubChem BioAssay AID1117361 (Southern Research Institute, 2015).
